# Results from PubChem BioAssay (NCI).
# About 83,000 compounds went through this panel and 20% of them were active in at least one assay; those are over-represented in the sample as a whole.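 The endpoint reported here, percent growth, reads 100 for growth as untreated, 0 for no net growth and -100 for all cells dead.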 Values without a mark were called inactive. Activity calls are given as the source filed them. The calls were made as follows: active = growth percent below 10; inactive = the rest.
# System: SNB-19 CNS
# Assay: NCI-60 one-dose screen, 48 h (100 = growth as untreated, 0 = no growth, -100 = all killed)
# Settings: 10 µM
row,Compound,growth
1,CCc1ccc(-c2ccc(-n3nc(C)c4c(N)nc(Cc5ccccc5)nc43)cc2)cc1,66.3%
2,O=[N+]([O-])c1ccc2ncccc2c1Cl,62.7%
3,Cc1ccc(-n2nnnc2N)c(C)c1,113%
4,Oc1ccc(-c2[nH]c3ccccc3c2-c2nc3ccccc3o2)cc1,89.6%
5,CCc1ccc(C2=NN(c3ccc(S(C)(=O)=O)cc3)C(=O)CC2)cc1,51.5%
6,COc1ccc(-c2nn(-c3cccc(Cl)c3)cc2-c2c(C#N)c(=O)n3[nH]c(-c4ccc(C)cc4)nc3c2C#N)cc1,64.2%
7,O=C1c2ccccc2C(=O)c2c1ccc(C(Br)Br)c2[N+](=O)[O-],60.9%
8,CCOC(=O)CC(S(=O)(=O)c1ccccc1)S(=O)(=O)c1ccccc1,93.4%
9,CC(=O)Nc1ccc(S(=O)(=O)c2ccnc3cc(Cl)ccc23)cc1,102%
10,O=C(Nc1cc([N+](=O)[O-])c2[nH]c(=O)c3ccccc3c2c1)C(F)(F)F,87.1%
11,COc1cc2c(cc1NC(=O)C(F)(F)F)-c1ccc(NC(=O)C(F)(F)F)cc1C2,86.4%
12,COc1ccc(/C(C#N)=C/c2cccc(OC)c2OC)cc1,84.3%
13,C/C(=C/CCC(C)[C@@H]1CC[C@]2(C)C3=C(CC[C@@]12C)[C@@]1(C)CCC(=O)C(C)(C)[C@@H]1CC3)C(=O)O (stereo not given in full),-78.1% (active)
14,N#CC1=CC2CN(Cc3ccccc3)C1C1C(=O)N(c3ccccc3)C(=O)C21 (stereo not given),101%
15,COC(=O)C1OC1c1cc([N+](=O)[O-])ccc1OC (stereo not given),110%
16,O=c1cn[nH]c2ccc(Br)cc12,106%
17,COc1cc(CNC(=O)C2CSC3(C)c4ccccc4C(=O)N23)cc(OC)c1OC (stereo not given),93%
18,O=C1/C=C/[C@@H](O)[C@@H]2C[C@@H](O)C[C@H]2/C=C/CCC[C@H](C(F)(F)F)O1,65.6%
19,O=C1CCn2c1c(O)c1ccccc1c2=O,110%
20,COc1ccc(/C(=N\N)C(=O)c2ccccc2)cc1 (tested in a mixture with another compound),94%

row,Compound,growth
1,O=C(CCl)Nc1ccc(Cc2ccc(NC(=O)CCl)cc2)cc1,26.3%
2,CCOC(=O)C1=CSC2=NC3=C(CCC/C3=C\c3cc(OC)c(OC)c(OC)c3)C(c3cc(OC)c(OC)c(OC)c3)N12 (stereo not given),85.1%
3,C=CCSC(CC)(CC)C(=O)NC,102%
4,CCN(CCCNc1cc2c(c(N)c1S(=O)(=O)O)C(=O)c1ccccc1C2=O)c1ccccc1,95.1%
5,Cc1ccc(S(=O)(=O)N/N=C2\CCCc3ccccc32)cc1,94.6%
6,COc1cc(-c2nn(-c3cccc(NC(=O)CCNc4ccc(N5CCOCC5)cc4)c3)cc2-c2ccncc2)ccc1Cl,32.9%
7,COc1cc2c(cc1NC(=O)C(Cl)Cl)-c1ccc(NC(=O)C(Cl)Cl)cc1C2,3.35% (active)
8,OCC1OC2C(NC(=S)N2c2ccccc2)C(O)C1O (stereo not given),91.9%
9,Cc1cc(O)ccc1C1=NN(c2ccc(S(C)(=O)=O)cc2)C(=O)CC1,78.2%
10,Cc1c(Cl)cccc1NC(=O)CN1CCOCC1,117%
11,O=C1c2ccccc2C(=O)c2c1ccc(C(Br)Br)c2Cl,42.9%
12,CC[C@@H](C(=O)[C@@H](C)[C@@H](O)[C@H](C)[C@@H]1O[C@@H]([C@@H](CC)C(=O)N(CC)CC)CC[C@@H]1C)C1O[C@]2(C=CC(=O)[C@]3(CC[C@@](C)([C@H]4CC[C@](O)(CC)[C@H](C)O4)O3)O2)[C@H](C)C[C@@H]1C (stereo not given in full),23.4%
13,COc1cc(C(=O)n2nc(-c3cc(OC)c(OC)c(OC)c3)nc2N)cc(OC)c1OC,102%
14,COc1ccc(C(=O)N2C=Cc3ccccc3C2C#N)cc1 (stereo not given),93.6%
15,COc1ccc(-c2nn(-c3cccc(Cl)c3)cc2-c2cc(-c3ccccc3)[nH]c(=O)c2C#N)cc1,45.2%
16,CCOC(=O)C1C(C(=O)OCC)C2C(=O)C3C(C(=O)OCC)C(C(=O)OCC)C3C(=O)C12 (stereo not given),96.4%
17,CC1=CC2C(C(O)CC3(C)C2CC(C)C32OCOC23COCO3)C2(C)C/C(=C/O)C(=O)C=C12 (stereo not given),56%
18,CCN(CC)CCOc1cccc2c1C(=O)c1ccccc1C2=O,92.1%
19,Cc1c2cnccc2c(C)c2c1oc1ccccc12,73.1%
20,O=C(Nc1ccc(NS(=O)(=O)c2ccc(F)cc2)cc1)C12CC3CC(CC(C3)C1)C2,93.7%

# System: PC-3 prostate
# Assay: as above
# Settings: 10 µM
row,Compound,growth
1,CCc1ccc(-c2ccc(-n3nc(C)c4c(N)nc(Cc5ccccc5)nc43)cc2)cc1,54.7%
2,O=[N+]([O-])c1ccc2ncccc2c1Cl,38.5%
3,Cc1ccc(-n2nnnc2N)c(C)c1,105%
4,Oc1ccc(-c2[nH]c3ccccc3c2-c2nc3ccccc3o2)cc1,57.4%
5,CCc1ccc(C2=NN(c3ccc(S(C)(=O)=O)cc3)C(=O)CC2)cc1,56.6%
6,COc1ccc(-c2nn(-c3cccc(Cl)c3)cc2-c2c(C#N)c(=O)n3[nH]c(-c4ccc(C)cc4)nc3c2C#N)cc1,68.6%
7,O=C1c2ccccc2C(=O)c2c1ccc(C(Br)Br)c2[N+](=O)[O-],19.2%
8,CCOC(=O)CC(S(=O)(=O)c1ccccc1)S(=O)(=O)c1ccccc1,97.7%
9,CC(=O)Nc1ccc(S(=O)(=O)c2ccnc3cc(Cl)ccc23)cc1,96%
10,O=C(Nc1cc([N+](=O)[O-])c2[nH]c(=O)c3ccccc3c2c1)C(F)(F)F,94.4%
11,COc1cc2c(cc1NC(=O)C(F)(F)F)-c1ccc(NC(=O)C(F)(F)F)cc1C2,90.8%
12,COc1ccc(/C(C#N)=C/c2cccc(OC)c2OC)cc1,82%
13,C/C(=C/CCC(C)[C@@H]1CC[C@]2(C)C3=C(CC[C@@]12C)[C@@]1(C)CCC(=O)C(C)(C)[C@@H]1CC3)C(=O)O (stereo not given in full),-29.8% (active)
14,N#CC1=CC2CN(Cc3ccccc3)C1C1C(=O)N(c3ccccc3)C(=O)C21 (stereo not given),101%
15,COC(=O)C1OC1c1cc([N+](=O)[O-])ccc1OC (stereo not given),96%
16,O=c1cn[nH]c2ccc(Br)cc12,95.4%
17,COc1cc(CNC(=O)C2CSC3(C)c4ccccc4C(=O)N23)cc(OC)c1OC (stereo not given),90%
18,O=C1/C=C/[C@@H](O)[C@@H]2C[C@@H](O)C[C@H]2/C=C/CCC[C@H](C(F)(F)F)O1,25.1%
19,O=C1CCn2c1c(O)c1ccccc1c2=O,100%
20,COc1ccc(/C(=N\N)C(=O)c2ccccc2)cc1 (tested in a mixture with another compound),90.8%

row,Compound,growth
1,O=C(CCl)Nc1ccc(Cc2ccc(NC(=O)CCl)cc2)cc1,2.98% (active)
2,CCOC(=O)C1=CSC2=NC3=C(CCC/C3=C\c3cc(OC)c(OC)c(OC)c3)C(c3cc(OC)c(OC)c(OC)c3)N12 (stereo not given),77.1%
3,C=CCSC(CC)(CC)C(=O)NC,101%
4,CCN(CCCNc1cc2c(c(N)c1S(=O)(=O)O)C(=O)c1ccccc1C2=O)c1ccccc1,87.1%
5,Cc1ccc(S(=O)(=O)N/N=C2\CCCc3ccccc32)cc1,90.3%
6,COc1cc(-c2nn(-c3cccc(NC(=O)CCNc4ccc(N5CCOCC5)cc4)c3)cc2-c2ccncc2)ccc1Cl,8.06% (active)
7,COc1cc2c(cc1NC(=O)C(Cl)Cl)-c1ccc(NC(=O)C(Cl)Cl)cc1C2,18.8%
8,OCC1OC2C(NC(=S)N2c2ccccc2)C(O)C1O (stereo not given),96%
9,Cc1cc(O)ccc1C1=NN(c2ccc(S(C)(=O)=O)cc2)C(=O)CC1,77.9%
10,Cc1c(Cl)cccc1NC(=O)CN1CCOCC1,102%
11,O=C1c2ccccc2C(=O)c2c1ccc(C(Br)Br)c2Cl,40.5%
12,CC[C@@H](C(=O)[C@@H](C)[C@@H](O)[C@H](C)[C@@H]1O[C@@H]([C@@H](CC)C(=O)N(CC)CC)CC[C@@H]1C)C1O[C@]2(C=CC(=O)[C@]3(CC[C@@](C)([C@H]4CC[C@](O)(CC)[C@H](C)O4)O3)O2)[C@H](C)C[C@@H]1C (stereo not given in full),7.83% (active)
13,COc1cc(C(=O)n2nc(-c3cc(OC)c(OC)c(OC)c3)nc2N)cc(OC)c1OC,95.7%
14,COc1ccc(C(=O)N2C=Cc3ccccc3C2C#N)cc1 (stereo not given),93.2%
15,COc1ccc(-c2nn(-c3cccc(Cl)c3)cc2-c2cc(-c3ccccc3)[nH]c(=O)c2C#N)cc1,71.6%
16,CCOC(=O)C1C(C(=O)OCC)C2C(=O)C3C(C(=O)OCC)C(C(=O)OCC)C3C(=O)C12 (stereo not given),97.6%
17,CC1=CC2C(C(O)CC3(C)C2CC(C)C32OCOC23COCO3)C2(C)C/C(=C/O)C(=O)C=C12 (stereo not given),31.7%
18,CCN(CC)CCOc1cccc2c1C(=O)c1ccccc1C2=O,83.5%
19,Cc1c2cnccc2c(C)c2c1oc1ccccc12,99.8%
20,O=C(Nc1ccc(NS(=O)(=O)c2ccc(F)cc2)cc1)C12CC3CC(CC(C3)C1)C2,78.8%
